An excerpt weighted towards active compounds, which were near 1.4% of everything screened.
QS inhibitor: blocks AIP-induced quorum sensing reporter in S. aureus. S. aureus RN6390 RNAIII-GFP reporter, flow cytometry 3 h. inhibition, % at 2 µM. actives 0.3% (n = 24,000). AID 527;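 active means share of bacteria positive for the green fluorescent reporter and its mean brightness both inhibited by 50% or more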;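 further: 0% = AIP-stimulated control and 100% = unstimulated bacteria without AIP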
FPR binder: ligands of human FPR, also counter-screen for FPRL1 ligands; actives 0.74% (n = 24,000); FPR-expressing cells, fluorescent ligand binding, flow cytometry; inhibition, % (no concentration beside the values);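 further: 0% = buffer wells and 100% = receptor blocker peptide wells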
Target sequence (P21462 whole entry, looked up): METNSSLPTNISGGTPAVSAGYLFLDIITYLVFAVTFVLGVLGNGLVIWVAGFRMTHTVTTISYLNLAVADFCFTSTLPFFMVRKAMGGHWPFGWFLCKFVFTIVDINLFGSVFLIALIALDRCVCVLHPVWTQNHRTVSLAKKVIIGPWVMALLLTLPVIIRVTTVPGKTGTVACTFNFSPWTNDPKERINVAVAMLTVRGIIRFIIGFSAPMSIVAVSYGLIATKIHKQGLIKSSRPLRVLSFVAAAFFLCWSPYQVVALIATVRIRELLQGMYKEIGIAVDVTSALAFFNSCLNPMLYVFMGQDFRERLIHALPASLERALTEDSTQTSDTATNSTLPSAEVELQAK
FPRL1 binder: ligands of human FPRL1, also counter-screen for FPR ligands. P25090. actives 0.3% (n = 24,000). FPRL1-expressing cells, fluorescent ligand binding inhibition, flow cytometry. inhibition, % (no concentration beside the values);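 further: 0% = buffer alone and 100% = receptor blocker peptide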
26S disassembly: blocks ATP-dependent breakdown of the yeast 26S proteasome; anti-FLAG beads, GFP-proteasome disassembly, flow cytometry; inhibition of disassembly, % (test concentration not listed); actives 0.2% (n = 24,000); AID 751;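 active means inhibition of disassembly above about 33%, limit read from the data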;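 further: plate controls were ATP control with full disassembly for no effect and ATP-gamma-S intact proteasomes for full effect; higher percent means more bead fluorescence retained so stronger block of disassembly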
* = called active by the depositor; / = no result given. Unless noted, no stated cut-off is given here; in the data, active means inhibition above about 30%; inconclusive means no clear call, values can overlap the other calls; inactive means below that.

SMILES	QS inhibitor	FPR binder	FPRL1 binder	26S disassembly
CCCCC1C(=O)N(c2ccccc2)N(c2ccccc2)C1=O	-1	50*	0	1
COc1ccc(CCN2C(=O)C(O)=C(C(=O)c3ccco3)C2c2cccs2)cc1OC (stereo not drawn)	/	82*	31*	/
Cc1nn(-c2ccccc2)c2sc(-c3n[nH]c(=S)o3)cc12	60*	-2	-7	8
COc1cc(C2C(C(=O)c3ccco3)=C(O)C(=O)N2Cc2cccnc2)cc(OC)c1OC (stereo not drawn)	/	-1	2	/
COC(=O)c1[nH]c(C)c(/C(O)=C2\C(=O)C(=O)N(CCN3CCOCC3)C2c2cccs2)c1C (stereo not drawn)	-12	54*	1	1
COc1ccccc1NC(=O)N(Cc1ccccc1)C1=NCC(C)S1 (stereo not drawn)	-3	0	-4	-5
N[C@@H](Cc1ccc(O)c(I)c1)C(=O)O	-3	51*	-3	0
CCSc1nnc(NC(=O)CSc2nnc(Cc3cccn3C)n2CCc2ccccc2)s1	-3	34*	-2	-1
CCOc1cccc(C2C(C(=O)c3ccco3)=C(O)C(=O)N2Cc2ccncc2)c1 (stereo not drawn)	/	13	-4	/
CCN(C(=O)Cc1c(C(=O)O)[nH]c2ccccc12)c1cc(OC)ccc1OC	0	32*	0	0
O=C(Cn1cnc2c(nnn2Cc2ccccc2F)c1=O)NCc1ccco1	-7	-7	-3	2
COc1cc(C2C(C(=O)c3ccco3)=C(O)C(=O)N2CCc2ccccc2)ccc1O (stereo not drawn)	/	63*	-2	/
COC(=O)Cc1cc(=O)n2[nH]c(C)c(-c3ccccc3)c2n1	/	5	2	/
COC(=O)C1C(=O)C2=C(CC1C)NC(C)=C(C(=O)OCCOc1ccccc1)C2c1ccc(C)o1 (stereo not drawn)	-8	21	-4	1
O=C(O)Cc1cc(I)c(Oc2ccc(O)c(I)c2)c(I)c1	0	-5	2	0
COC(=O)C1C(=O)C2=C(CC1C)NC(C)=C(C(=O)OC1CCCCC1)C2c1ccc(N(C)C)cc1 (stereo not drawn)	54*	11	1	6
C/C(=C1/SC(N2CCCC2)=NC1=O)c1ccc(Br)cc1	16	42*	7	-2
CC(=O)C1=C(O)C(=O)N(Cc2ccco2)C1c1ccc(F)cc1 (stereo not drawn)	-1	-1	7	0
COc1cc(-n2nc(C)c3c2OC(N)=C(C#N)C3c2ccccc2)c(Cl)c(Br)c1O (stereo not drawn)	0	36*	-2	5
COc1ccc(Cl)cc1-n1c(=S)sc2c(=O)[nH]c(SCC(=O)NCC3CCCO3)nc21 (stereo not drawn)	6	44*	-3	1
CCCCn1c(NC(=O)CC)c(C#N)c2nc3ccccc3nc21	0	48*	-1	7
Cc1nn(-c2ccccc2)c2c1C(c1c(C)[nH]c(C#N)c1C)C(C#N)=C(N)O2 (stereo not drawn)	6	3	-11	1
COc1ccc(Cl)cc1NC(=O)C1CSC(c2ccncc2)=N1 (stereo not drawn)	2	-4	-5	2
CC1CN(c2nc3ccccc3nc2C(C#N)C(=O)OC2CCCCC2)CC(C)O1 (stereo not drawn)	61*	-3	-4	4
OCc1nc2ccccc2n1CC(O)Cn1ccc2ccccc21 (stereo not drawn)	-1	37*	51*	1
SMILES	QS inhibitor	FPR binder	FPRL1 binder	26S disassembly
Cc1ccc(C)c(N2CCN(S(=O)(=O)c3c(C)noc3/C=C/N(C)C)CC2)c1	27	-8	1	49*
COc1cccc(C2C(C(=O)c3ccco3)=C(O)C(=O)N2CCCN2CCOCC2)c1OC (stereo not drawn)	/	-6	0	/
Cc1csc(NC(=O)C2CCCN(S(=O)(=O)c3ccc(Br)s3)C2)n1 (stereo not drawn)	-5	14	7	6
Cc1cc(-c2nsc(=O)o2)c(S(C)(=O)=O)s1	-2	-2	-5	1
O=C(CN1C(=O)CC(c2ccco2)Sc2ccccc21)Nc1ccc2c(c1)OCCO2 (stereo not drawn)	83*	9	-1	0
Cc1cc(C)n2nc(SCc3cc(=O)n4c(C)cccc4n3)nc2n1	-1	4	6	0
O=C(O)CC1NC(=O)N(c2ccccc2)C1=O (stereo not drawn)	-1	4	7	1
COC(=O)c1[nH]c(C)c(/C(O)=C2\C(=O)C(=O)N(CCN3CCOCC3)C2c2ccccc2OC)c1C (stereo not drawn)	/	4	14	/
COc1ccccc1CNC(=O)C1CCCN1S(=O)(=O)c1cccc2cccnc12 (stereo not drawn)	49	-2	-2	0
O=C(C1=C(O)C(=O)N(CCOCCO)C1c1cccs1)c1cccs1 (stereo not drawn)	/	71*	28	/
CCOC(=O)Cc1cc(=O)n2[nH]c(C)c(-c3ccc(OC)cc3)c2n1	3	44*	1	0
O=C(C1=C(O)C(=O)N(Cc2ccco2)C1c1ccccc1)c1cccs1 (stereo not drawn)	/	71*	-9	/
COc1ccc(C2C(C(=O)c3ccc(C)o3)=C(O)C(=O)N2c2cc(C)on2)cc1OC (stereo not drawn)	/	-8	-4	/
CCOC(=O)Cc1cc(=O)n2[nH]c(C)c(-c3ccc(Cl)cc3)c2n1	/	54*	1	/
COc1ccc2nc(NC(=O)C(NS(=O)(=O)c3cccs3)C(C)C)sc2c1 (stereo not drawn)	-3	-2	0	0
CCOc1ccc(/C(O)=C2/C(=O)C(=O)N(CC3CCCO3)C2c2ccco2)cc1 (stereo not drawn)	/	48*	26	/
CCOc1cc(C2C(C(=O)c3ccc(C)o3)=C(O)C(=O)N2CCc2ccccc2)ccc1O (stereo not drawn)	/	90*	-9	/
Cc1ccccc1C(=O)c1cccn1CC(=O)NCCN1CCN(c2cccc(C)c2C)CC1	0	/	/	/
CC1CCN(C(=O)Cn2cc3c(n2)CCCC3)CC1	17	12	10	-3
Oc1ccc(-c2nc3ncccn3c2Nc2ccc3c(c2)OCCO3)cc1	83*	-2	-9	0
O=C1C(C23CC4CC(CC(C4)C2)C3)C(=O)N(c2ccccc2)N1c1ccccc1	/	73*	1	/
CC1CCCN(C(C(=O)Nc2ccc3c(c2)OCO3)c2ccccc2)C1 (stereo not drawn)	99*	0	-3	-4
O=C1c2ccccc2C(=O)N1Cc1nc2ccccc2c(=O)n1CCN1CCOCC1	1	5	-1	2
CC1CCCN(C(C(=O)Nc2ccc3c(c2)OCCO3)c2ccccc2)C1 (stereo not drawn)	99*	6	-1	-1
COCCN1C(=O)C(O)=C(C(=O)c2ccco2)C1c1cccc(Oc2ccccc2)c1 (stereo not drawn)	/	72*	-5	/
CCCCC(=O)NC(Nc1nc(C2CC2)cs1)(C(=O)OCC)C(F)(F)F (stereo not drawn)	-2	1	0	0
